The results in this text go back to PubChem BioAssay (NCATS).

Where “and” joins values, the source holds several entries; their conditions need not be identical. Equal values may be shown once. Results filed as inconclusive are left out. Calls of active or inactive are those of the source. Calls come from the whole dose curve; as a rule, active = well fitted cell-killing curve with a large enough effect; inconclusive = small, poorly fitted or top-dose-only effect, or effect the other way; inactive = no such curve, though single readings can be large or run the other way.
Potency is the fitted concentration of half-maximal effect.

The assay can be described thus: Viability qHTS for spleen associated tyrosine kinase inhibitor (SYKi) naive MV4-11 cells (AID 1963823). Note: nearly all actives have a fitted effect of over 40% in size. Conditions: MV4-11 AML viability, CellTiter-Glo luminescence, 72 h; series mostly up to 45 µM; viability (% of control): at the top concentration. In outline:
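Seeding of 500 SYKi-naive MV4-11 cells per well onto pre-dispensed compounds preceded a 72 hr incubation at 37 C. Luminescent CellTiter-Glo signal, read after 10 min at room temperature, reflected viable cells.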
On the technique in general: qHTS replaces the single test concentration by a dilution series.
On to `Cc1c(-c2ccc(-c3ccccc3F)cc2)nc2ccc(F)cc2c1C(=O)O`, for which the Potency is 0.148 µM (active). In the case of `CCCC(CCC)(C(=O)OCC)C(=O)OCC`, the “viability (% of control)” value is 71.7% (inactive). Consider `O=C(O)CC(C(=O)O)n1c(O)c(C2=c3cc(Br)ccc3=NC2=O)sc1=S` (centres undefined), for which the “viability (% of control)” value was 67.5% (inactive). As to `Cn1cc(-c2ccc(-c3cncc(Cl)c3N3CCC4(CCNC4=O)CC3)cc2)cn1`, the Potency is 5.25 µM (active). As for `N#C/C(=C1/SC[C@@H](c2ccc(Cl)cc2Cl)S1)n1ccnc1`, the Potency was 11.9 µM (active). Consider `Cc1ccc(S(=O)(=O)NC(=O)NC2CCCCCCC2)cc1`, for which the “viability (% of control)” value is 82.2% (inactive). For the compound `CCOC(=O)[C@H](CCc1ccccc1)N[C@@H](C)C(=O)N(CC(=O)O)C1Cc2ccccc2C1`, the “viability (% of control)” value was 55.9% (inactive). On to `c1ccc2c(c1)CCc1ccccc1N2`, for which the “viability (% of control)” value was 72.8% (inactive). With `OCc1ccc(Cl)cc1Cl`, the Potency is 0.0067 µM (active). With `NC1=N[C@@]2(c3cc(NC(=O)c4ccc(F)cn4)ccc3F)COC[C@H]2CS1`, the “viability (% of control)” value is 60.3% (inactive).

On to `O=C1OC2(c3ccccc31)c1cc(I)c(O)c(I)c1Oc1c2cc(I)c(O)c1I`, for which the “viability (% of control)” value is 53.5% (inactive). Consider `O=C(O)C1(C(=O)O)CCC1.[NH2-].[NH2-].[Pt+2]`, for which the “viability (% of control)” value is 55.2% (inactive). Turning to `CC(C)(C)NCC(O)c1cc(O)cc(O)c1` (centres undefined), the “viability (% of control)” value was 41.3% (inactive).

On to `Cc1cccc(/C=N/Nc2cc(N3CCOCC3)nc(OCCc3ccccn3)n2)c1`, for which the Potency is 1.32 µM (active). In the case of `O=C(Nc1ccc2[nH]nc(-c3ccncc3)c2c1)[C@@H]1CCN(CC(=O)N2CCN(c3ccc(-c4ncccn4)cc3)CC2)C1`, the Potency was 25.9 nM (active) and 525 nM (active). As to `CO[C@@H]1[C@@H](OC)[C@H](C)[C@@](O)(CC(=O)O)O[C@H]1[C@H](C)[C@H]1O[C@@]2(CC[C@@](C)([C@H]3CC[C@@](C)([C@@H]4O[C@@H]([C@H]5O[C@](C)(O)[C@H](C)C[C@@H]5C)C[C@@H]4OC4C[C@H](OC)[C@@H](OC)[C@H](C)O4)O3)O2)C[C@H](O)[C@H]1C` (some centres undefined), the Potency was 0.376 µM (active). In the case of `COc1ccccc1C(=O)Nc1cc2c(cc1N1CCNC[C@H]1C)n(C)c(=O)n2C`, the Potency was 5.9 µM (active). In the case of `C[C@@H]1[C@H](O)[C@@H](C)/C=C/C=C/C=C/C=C/C=C/C=C/C=C/[C@H](O[C@@H]2O[C@H](C)[C@@H](O)[C@H](N)[C@@H]2O)C[C@@H]2O[C@](O)(C[C@@H](O)C[C@@H](O)[C@H](O)CC[C@@H](O)C[C@@H](O)CC(=O)O[C@H]1C)C[C@H](O)[C@H]2C(=O)O`, the “viability (% of control)” value was 71.4% (inactive). As to `O=C(O)C(Cc1cc(I)c(O)c(I)c1)c1ccccc1` (centres undefined), the “viability (% of control)” value was 76.6% (inactive). In the case of `CCS(=O)(=O)Nc1ccc(Oc2ccc(F)cc2F)c(-c2cn(C)c(=O)c3[nH]ccc23)c1`, the Potency is 0.0037 µM (active). `C#C[C@]1(OC(C)=O)CC[C@H]2[C@@H]3CCC4=C/C(=N/O)CC[C@@H]4[C@H]3CC[C@@]21CC`: the Potency was 26.6 µM (active). As to `COc1ccc(CCN(C)CCCN2CCc3cc(OC)c(OC)cc3CC2=O)cc1OC`, the “viability (% of control)” value was 74.8% (inactive).

In the case of `Oc1ccc(O)cc1`, the Potency was 11.9 µM (active).

For the compound `O=C(O)Cc1ccc(OCCNC[C@H](O)c2ccccc2)cc1`, the “viability (% of control)” value was 84.4% (inactive). Regarding `CN1CCCN(C(c2ccccc2)c2ccc(Cl)cc2)CC1` (centres undefined), the Potency is 21.1 µM (active). Consider `O=C(O)c1ccc(-n2nc(-c3ccccc3O)nc2-c2ccccc2O)cc1`, for which the Potency was 16.8 µM (active).

Turning to `O=C1NC(=O)C(c2ccccc2)(c2ccccc2)N1`, the “viability (% of control)” value was 36.4% (inactive). For the compound `CC(=O)C1CCC2C3CCC4=CC(=O)CCC4(C)C3CCC12C` (centres undefined), the Potency is 16.6 µM (active). On to `Oc1ccc(CCNCCCCCCNCCc2ccccc2)cc1O`, for which the Potency is 26.6 µM (active). For the compound `COC(=O)CCCCC(CCSS/C(CCO)=C(\C)N(C=O)Cc1cnc(C)nc1N)SC(C)=O` (centres undefined), the “viability (% of control)” value is 63.4% (inactive). Turning to `COc1cccc2c1c(O)c(C(=O)N(C)c1ccc(C(F)(F)F)cc1)c(=O)n2C`, the Potency entry is “inactive”. For the compound `Cc1ccsc1C(=CCCN1CCC[C@@H](C(=O)O)C1)c1sccc1C`, the “viability (% of control)” value is 45.1% (inactive). For the compound `O=C1CN(/N=C/c2ccc([N+](=O)[O-])o2)C(=O)N1`, the “viability (% of control)” value was 10.5% (inactive). For the compound `CCCCOc1ccc(C(=O)CCN2CCCCC2)cc1`, the Potency is 21.1 µM (active). As for `CCOC(=O)N1CCN(/[N+]([O-])=N/Oc2ccc([N+](=O)[O-])cc2[N+](=O)[O-])CC1`, the Potency is 2.95 µM (active). On to `CCCCNc1ccc(C(=O)OCCOCCOCCOCCOCCOCCOCCOCCOCCOC)cc1`, for which the Potency was 10.6 µM (active).

As for `C=C1C[C@H]2[C@@H]3C=C(C)C4=CC(=O)CC[C@]4(C)[C@H]3CC[C@]2(C)[C@@]1(OC(C)=O)C(C)=O`, the Potency is 18.8 µM (active). Take `CSc1ccc(/C=C2/C(C)=C(CC(=O)O)c3cc(F)ccc32)cc1`: the “viability (% of control)” value is 67% (inactive). The same measure, in the same setting: as for `COC(=O)[C@@H](N)Cc1ccc(O)c(O)c1`, the figure is 66.5% (inactive).
